# Reference: PubChem BioAssay
# Assay: small-molecule microarray binders of probe aEGFR, primary screen, biochemical, biotinylated probe, 635/667 nm fluorescence (AID 1097);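 also: probe is a biotinylated anti-EGFR antibody binding compounds printed on slides; score combines fluorescence near 667 nm and signal to noise of each spot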
# Conditions: higher = more signal
row,Structure (SMILES),composite z-score
1,CCCC=C(CCC)[C@@H](NS(=O)(=O)c1ccc(Cl)cc1)c1ccc(C(=O)OC)cc1,0.0219
2,[N-]=[N+]=NCc1ccccc1[C@@H]1OC(c2ccc(OCCCO)cc2)=N[C@]1(CCS(=O)(=O)c1ccccc1)C(=O)N1CCCCC1,0.208
3,C=CCC(OC(C)=O)[C@@H]1[C@@H](N(Cc2ccc(-c3ccccc3)cc2)C(=O)Cc2ccc(F)cc2)c2cc(OCCCO)ccc2N1C(=O)c1ccc2ccccc2c1 (stereo not given in full),-0.109
4,CCCCCCCCCCC(O)C1C=CC2C(=O)NC(=O)C2N1Nc1ccc(Cl)cc1Cl (stereo not given),-0.137
5,COc1ccc([Si](C)(C)[C@@H]2[C@@H](CCn3cc(CCO)nn3)O[C@]3(C(=O)N(Cc4cccc(N5C(=O)c6cccc7cccc5c67)c4)c4ccccc43)[C@H]2C)cc1,-0.125
6,COCCCNC(=O)[C@@]1(CCS(=O)(=O)c2ccccc2)N=C(c2ccc(OCCCO)cc2)O[C@H]1c1ccccc1N=[N+]=[N-],0.0135
7,O[C@@H](Cc1ccccc1)[C@@H](/C=C/C1CC1)NCc1cccc(Cl)c1,-0.296
8,CCC(CC)C(O)C1C=CC2C(=O)N(c3ccccc3)C(=O)C2N1Nc1ccccc1 (stereo not given),0.228
9,COC(=O)[C@@]1(Cc2ccccc2)[C@H]2c3cc(C(=O)N4CCCC4)n(Cc4ccc(O)c(OC)c4)c3C[C@H]2CN1C(=O)c1ccccc1,0.249
10,COCCCNC(=O)[C@@]1(Cc2ccccc2CN=[N+]=[N-])N=C(c2ccc(OCCCO)cc2)O[C@H]1c1ccccc1CN=[N+]=[N-],-0.067
11,COc1ccc(-c2cc3c(c(Cc4ccccc4)n2)[Si](C(C)C)(C(C)C)OC3)cn1,-0.16
12,CC(C)(C)OC(=O)CC[C@]1(C(=O)NCCN2CCOCC2)COC(c2ccc(OCCCO)cc2)=N1,-0.0656
13,CC(C)[Si](C#CCCCC#N)(O[C@H](c1ccccc1)c1cn(Cc2cccc(Cl)c2)nn1)C(C)C,0.0363
14,COc1ccc(C(=O)Nc2ccc(CN3C(=O)[C@]4(O[C@H](CC(=O)N5CCC[C@H]5CO)[C@@H]([Si](C)(C)c5ccc(OC)cc5)[C@@H]4C)c4ccccc43)cc2)cc1,-0.12
15,CC(C)(C)OC(=O)CC[C@@]1(C(=O)N2CCCCC2)N=C(c2ccc(OCCCO)cc2)O[C@@H]1c1ccccc1,-0.0053
16,O=C1NC(=O)C2C1C=CC(C(O)C1CC=CCC1)N2Nc1ccccn1 (stereo not given),0.26
17,[N-]=[N+]=Nc1ccccc1C[C@]1(C(=O)N2CCCCC2)COC(c2ccc(OCCCO)cc2)=N1,-0.0828
18,COc1ccc([Si](C)(C)[C@@H]2[C@@H](CC(=O)N3Cc4ccccc4C[C@H]3CO)O[C@]3(C(=O)N(Cc4cccc(N5CCC5=O)c4)c4ccccc43)[C@H]2C)cc1,0.0227
19,O=C1C[C@@](C(=O)NCc2ccccc2)(c2ccc([N+](=O)[O-])cc2)[C@@H](c2ccc(CO)cc2)N1CC12CC3CC(CC(C3)C1)C2,-0.166
20,CC=CC(O)C1C=CC2C(=O)N(C)C(=O)C2N1N(c1ccccc1)c1ccccc1 (stereo not given),0.248
21,C=C(CCCC)C(=O)CC[C@H](OC(=O)c1cccnc1)c1ccc(OCCO)cc1,0.0089
22,CCOC(=O)C1=CCC(c2ccc(F)cc2)N(S(=O)(=O)c2ccc(C)cc2)C1 (stereo not given),-0.0839
23,O=C1OCCC=C[C@H]2OC34C=CCN(Cn5nnc6ccccc65)C(=O)[C@H]3N(CCO)C(=O)[C@@H]4C12 (stereo not given in full),-0.345
24,CC(c1ccccc1)C(O)C1C=CC2C(=O)N(c3ccccc3)C(=O)C2N1Nc1ccccc1 (stereo not given),0.0038
25,NCCCCCNC(=O)[C@H]1C[C@H]2C(=O)N3CCC[C@H]3C(=O)N2[C@H]1c1ccc(O)cc1,0.426
